Results: PubChem BioAssay (NCATS)
Values joined by “and” are separate entries in the source; they are usually repeats but may differ in a detail not shown here. Equal values may be shown once. Inconclusive results are not listed. Unmarked numbers belong to inactive results. Active and inactive are the calls of the source. The call rests on the fitted dose curve; in most records, active means well fitted inhibition curve with a large enough effect; inconclusive means small, poorly fitted or top-dose-only effect; inactive means flat fitted curve, though single readings scatter.

Columns and labels:
HEK293 = assay: Cytotoxic Profiling of Annotated Libraries Using Quantitative High-Throughput Screening (AID 1296008); conditions: Five cell lines viability, CellTiter-Glo ATP luminescence, 48-72 h; max response: hits give low values; further: potency means the concentration at half of the fitted maximal effect; on max response: on the % scale 0 is the no-effect control and ±100 the full control effect
Outline: (§1)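 Compounds were pin-transferred onto cells and incubated 48 or 72 hr at 37 degree Celsius, 95% humidity. CellTiter-Glo was added, plates sat 10 min at room temperature, then ATP-coupled luminescence was imaged as the viability read-out.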

HaCat [1] = assay: as above; conditions: Five cell lines viability, CellTiter-Glo ATP luminescence, 48-72 h; max response: hits give low values
Outline: as §1

KB-3-1 = assay: as above; conditions: Five cell lines viability, CellTiter-Glo ATP luminescence, 48-72 h; max response: hits give low values
Outline: as §1

NIH3T3 = assay: as above; conditions: Five cell lines viability, CellTiter-Glo ATP luminescence, 48-72 h; max response: hits give low values
Outline: as §1

CRL-7250 = normal cell line; assay: as above; conditions: Five cell lines viability, CellTiter-Glo ATP luminescence, 48-72 h; max response: hits give low values
Outline: as §1

HACAT [2] = assay: qHTS assay to identify novel small-molecules to repurpose for Merkel cell carcinoma treatment (AID 1296009); conditions: MCC and control cell lines, CellTiter-Glo viability, 72 h; at 44.8 µM (top of the series) unless noted
Outline: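 qHTS format: cells treated with library compounds in DMSO across 8 (NPC) or 11 (MIPE) concentrations. Readout after 72 hr at 37 degree celsius was CellTiter-Glo luminescence.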

TAB109 = assay: qHTS profiling for inhibitors of Plasmodium falciparum proliferation (AID 504749); further: potency means the concentration at half of the fitted maximal effect; conditions: P. falciparum in erythrocytes, SYBR Green DNA, 72 h; series mostly up to 28.7 µM
Outline: (§2)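 Parasite proliferation within erythrocytes, 72 h exposure. Endpoint: SYBR Green I fluorescence after overnight lysis at room temperature. Controls: 0.29 uM artemisinin, DMSO.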

TAB113 = assay: as above; conditions: P. falciparum in erythrocytes, SYBR Green DNA, 72 h; series mostly up to 28.7 µM
Outline: as §2

TAB165 = assay: as above; conditions: P. falciparum in erythrocytes, SYBR Green DNA, 72 h; series mostly up to 28.7 µM
Outline: as §2

W2 = assay: as above; conditions: P. falciparum in erythrocytes, SYBR Green DNA, 72 h; series mostly up to 28.7 µM
Outline: as §2
Further: nearly all actives have a fitted effect of over 60% in size.

For `C#CCC(Cc1cnc2nc(N)nc(N)c2n1)c1ccc(C(=O)N[C@@H](CCC(=O)O)C(=O)O)cc1` (stereo not given in full), the Potency (HEK293) was 0.0418 µM (active), the Potency (HaCat [1]) was 3.32 µM (active) and the Potency (KB-3-1) was 0.146 µM (active). The Potency (NIH3T3) was 0.332 µM (active).
In the case of `CN(C)c1ccc2cc(C(=O)N[C@@H](CCCN=C(N)CCl)C(=O)NCc3ccccc3)ccc2c1`, the Potency (CRL-7250) is reported as 18.7 µM (active), the max response (HaCat [1]) is reported as -9.24% and the max response (NIH3T3) is reported as -19.2%.
For `C[C@@H](Cc1cc2c(c(C(N)=O)c1)N(CCCO)CC2)NCCOc1ccccc1OCC(F)(F)F`, the Potency (CRL-7250) was 20.6 µM (active) and the max response (KB-3-1) was -7.67%.
For `CC(C)(O)CC[C@@H](O)[C@](C)(O)[C@H]1CC[C@@]2(O)C3=CC(=O)[C@@H]4C[C@@H](O)[C@@H](O)C[C@]4(C)[C@@H]3CC[C@]12C`, the max response (HEK293) was -3.79%, the max response (HaCat [1]) was -11.3% and the max response (KB-3-1) was -6.66%. For the same compound, the max response (NIH3T3) was 0.822%.
In the case of `COc1cc(O)c2c(c1)C1OC1C[C@H](O)[C@H](O)C(=O)C=CC[C@H](C)OC2=O` (stereo not given in full), the Potency (CRL-7250) is reported as 26.4 µM (active), the Potency (HaCat [1]) is reported as 23.5 µM (active) and the Potency (NIH3T3) is reported as 16.6 µM (active).
In the case of `CC(C)NC[C@@H](C(=O)N1CCN(c2ncnc3c2[C@H](C)C[C@H]3O)CC1)c1ccc(Cl)cc1`, the Potency (HEK293) is reported as 0.209 µM (active) and the Potency (HaCat [1]) is reported as 4.18 µM (active).
For `Cn1cnc2c(F)c(Nc3ccc(Br)cc3F)c(C(=O)NOCCO)cc21`, the Potency (CRL-7250) was 23.5 µM (active) and 7.31 µM (active) and the max response (KB-3-1) was -0.774% and -5.49%.
In the case of `CCOc1cc2c(c(F)c1OCC)C(=N)N(CC(=O)c1cc(N3CCOCC3)c(OC)c(C(C)(C)C)c1)C2`, the Potency (HEK293) is reported as 16.4 µM (active).
For `C=CC(=O)N1CCc2ccc(-n3c(=O)ccc4cnc5ccc(-c6cnn(C)c6)cc5c43)cc21`, the Potency (CRL-7250) was 3.72 µM (active) and the Potency (KB-3-1) was 4.18 µM (active).
`OCCNC1CCCc2c1[nH]c1ccc(-c3ccccc3)cc21` (stereo not given) was tested, and the Potency (HEK293) was 13.2 µM (active), the outcome (HaCat [1]) was “inactive” and the Potency (KB-3-1) was 14.6 µM (active). The Potency (NIH3T3) was 16.4 µM (active) and the outcome (HACAT [2]) was “inactive”.
For `NC(=NCCCCCCN=C(N)N=C(N)Nc1ccc(Cl)cc1)N=C(N)Nc1ccc(Cl)cc1`, the Potency (KB-3-1) was 8.33 µM (active).
For `Nc1nc(N)c2nc(-c3cccc(O)c3)c(-c3cccc(O)c3)nc2n1`, the Potency (HaCat [1]) was 14.8 µM (active) and the Potency (KB-3-1) was 10.5 µM (active).
In the case of `Cc1cnn(C)c1C(=O)Nc1cc(Nc2ccc3c(C=Cc4ccccn4)n[nH]c3c2)ccc1F`, the Potency (HEK293) is reported as 3.72 µM (active) and the Potency (NIH3T3) is reported as 13.2 µM (active).
`O=[N+]([O-])c1cn2c(n1)OC[C@@H](OCc1ccc(OC(F)(F)F)cc1)C2` gave a max response (KB-3-1) of -6.53% and a max response (NIH3T3) of -7.72%.
In the case of `C[N+](C)([O-])CCNc1ccc(NCC[N+](C)(C)[O-])c2c1C(=O)c1c(O)ccc(O)c1C2=O`, the Potency (HEK293) is reported as 5.26 µM (active), the max response (HaCat [1]) is reported as -8.98% and the Potency (NIH3T3) is reported as 0.0935 µM (active).
In the case of `CCc1ccc(C(=O)Nc2cc(CN3CCN(C)CC3)cc(C(F)(F)F)c2)cc1C#Cc1cnc2ccnn2c1`, the Potency (HEK293) is reported as 10.5 µM (active) and the Potency (KB-3-1) is reported as 8.33 µM (active).
In the case of `CC(C)Oc1ccc(C(=O)N[C@H](CNC(=O)CN(C)C)Cc2ccc(-c3cn4cccc([C@H](C)O)c4n3)cc2)cc1Cl`, the Potency (KB-3-1) is reported as 0.332 µM (active).
For `CCCCCCCCCCCC(CC1OC(=O)C1CCCCCC)OC(=O)C(CC(C)C)NC=O` (stereo not given), the Potency (TAB109) was 0.794 µM (active), the Potency (TAB113) was 0.282 µM (active) and the Potency (TAB165) was 0.398 µM (active). For the same compound, the Potency (W2) was 0.675 µM (active), the outcome (HaCat [1]) was “inactive” and the max response (KB-3-1) was 7.07%. For the same compound, the max response (NIH3T3) was 0.608% and the outcome (HACAT [2]) was “inactive”.
In the case of `Cc1cncc2cccc(S(=O)(=O)N3CCCN(C(=O)CN)C[C@@H]3C)c12`, the Potency (HaCat [1]) is reported as 8.33 µM (active), the max response (KB-3-1) is reported as -18.7% and -19.4% and the Potency (NIH3T3) is reported as 26.4 µM (active).
For `N#CC(=Cc1ccc(O)c(O)c1)C(=O)NCc1ccccc1`, the max response (HaCat [1]) was -2.31% and the outcome (KB-3-1) was “inactive”.
With `COc1cc2c(cc1O)CCC1C2CC[C@@]2(C)C1CC[C@@H]2O` (stereo not given in full) the Potency (HEK293) was 1.18 µM (active), the Potency (KB-3-1) was 3.32 µM (active) and the Potency (NIH3T3) was 4.18 µM (active).
In the case of `CCc1cnn2c(NCc3ccc[n+]([O-])c3)cc(N3CCCC[C@@H]3CCO)nc12`, the Potency (NIH3T3) is reported as 0.105 µM (active).
`O=C(NC1CC1)c1cccc(-c2ccc3c(NC(=O)C4CC4)n[nH]c3c2)c1` was tested, and the Potency (KB-3-1) was 4.18 µM (active).
For `CC(O)(C#Cc1ccc2c(c1)N(c1nc(N)ncc1Cl)CC2)c1nccs1` (stereo not given), the Potency (HEK293) was 26.4 µM (active), the max response (HaCat [1]) was -12.6% and the max response (KB-3-1) was -15.7%. For the same compound, the max response (NIH3T3) was -24.2%.
For `CC(=O)NCC(=O)N1[C@H]2CC[C@H]1c1cc(Nc3ncc(C(F)(F)F)c(NC4CCC4)n3)ccc12`, the Potency (HEK293) was 5.26 µM (active), the Potency (HaCat [1]) was 0.132 µM (active) and the Potency (KB-3-1) was 1.66 µM (active). For the same compound, the Potency (NIH3T3) was 1.32 µM (active).
In the case of `COc1cccc2c1C(=O)c1c(O)c3c(c(O)c1C2=O)C[C@@](O)(C(=O)CO)C[C@@H]3O[C@H]1C[C@H](N)[C@H](OC2CCCCO2)[C@H](C)O1` (stereo not given in full), the Potency (TAB109) is reported as 2.51 µM (active), the Potency (TAB113) is reported as 3.55 µM (active) and the Potency (TAB165) is reported as 2.24 µM (active). For the same compound, the Potency (W2) was 0.601 µM (active), the Potency (HEK293) was 0.332 µM (active) and the Potency (HaCat [1]) was 2.35 µM (active). The Potency (KB-3-1) was 0.833 µM (active) and the Potency (NIH3T3) was 0.59 µM (active).
In the case of `O=C(CCCCCCC(=O)Nc1cccnc1)NO`, the Potency (KB-3-1) is reported as 14.8 µM (active).
In the case of `CC(C)n1cnc2c(NCCc3ccc(O)cc3)nc(-c3csc4ccccc34)nc21`, the max response (NIH3T3) is reported as -7.93%.
In the case of `C[C@H]1[C@@H](OC(=O)CCC(=O)O)O[C@@H]2O[C@@]3(C)CC[C@@H]4[C@H](C)CC[C@@H]1[C@@]24OO3`, the Potency (HEK293) is reported as 2.35 µM (active), the Potency (KB-3-1) is reported as 18.7 µM (active) and the Potency (NIH3T3) is reported as 20.9 µM (active).
